Here are results for 14 compounds from ChEMBL document CHEMBL4513146, “CO-ADD screening of Karazin Kharkiv National University (Ukraine) compounds”.

Molecules are shown by their SMILES. Entries with a potency or affinity are not part of this list.

Broadly, the Inhibition is the change of the read-out against control, counted positive when it falls.

The test system of this assay is Escherichia coli. Particulars: Concentration 32 ug.mL-1;; ASSAY_TEST Inhibition of Bacterial Growth; detection method Absorption (OD600); MEDIA CAMHB; plate type 384well; NBS; CORNING #3640; time 18 hr.
With `COc1cccc(CN(c2ccc(F)cc2)S(=O)(=O)c2cccn3cnnc23)c1`, the Inhibition is reported as -3.63%.
Turning to `COc1ccc(NC(=O)Cn2nc3c4cc(-c5ccc(C)cc5)nn4ccn3c2=O)cc1Cl`, the Inhibition is on record as -3.03%.
`Cc1ccc(NC(=O)Cn2nc3ccc(-c4ccccc4)nn3c2=O)cc1`: the Inhibition is given as -12.45%.
For `Cc1ccccc1NC(=O)Cn1nc2c(SC3CCCCC3)nccn2c1=O` the value was -9.01%; for `O=C(Cn1nc2nc(Nc3ccc(F)cc3)ccn2c1=O)Nc1cc(F)ccc1F`, -2.67%; for `Cc1nc(-c2ccccc2)cc2nn(CC(=O)Nc3ccc4c(c3)OCO4)c(=O)n12`, -4.44%.
In the case of `COc1ccc(-c2cc3c4nn(CC(=O)Nc5c(C)cc(C)cc5C)c(=O)n4ccn3n2)cc1`, the Inhibition came out at 4.81%.
In the case of `O=S(=O)(c1ccc2nncn2c1)N(Cc1cc(F)cc(F)c1)c1ccccc1`, the Inhibition is on record as -13.22%.
In the case of `Cc1nnc2c(=O)n(CC(=O)NC3CCCC3)c3ccccc3n12` it was -6.29%; in that of `CCc1nnc2c(=O)n(CC(=O)Nc3ccc(NC(C)=O)cc3)c3ccccc3n12`, -3.04%; in that of `Cc1ccc(-c2cc3c4nn(CC(=O)Nc5ccc6c(c5)OCCO6)c(=O)n4ccn3n2)cc1C`, -3.26%.
Regarding `O=C(Cn1nc2c(Sc3cccc(F)c3)nccn2c1=O)Nc1cccc(C(F)(F)F)c1`, the Inhibition is listed as -0.7%.
`Cc1ccc(NC(=O)Cn2nc3c4cc(-c5ccc(C)c(C)c5)nn4ccn3c2=O)cc1C`: the Inhibition is listed as -7.36%.
For `Cc1[nH]c2ccccc2c1C(=O)CSc1nnc2c(=O)n(-c3ccccc3)ccn12`, the Inhibition is -0.61%.
